Values without a mark were called inactive. Active and inactive are the calls of the source. The call rests on the fitted dose curve; in most records, active means well fitted inhibition curve with a large enough effect; inconclusive means small, poorly fitted or top-dose-only effect; inactive means flat fitted curve, though single readings scatter.
The compounds below were run against Luciferin 4-monooxygenase (Photinus pyralis) (UniProt P08659) (assay: Primary firefly luciferase (FLuc) qHTS assay for identification of artifact compounds. (AID 1845220; further: nearly all actives have a fitted effect of over 60% in size;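 on activity change, negative = inhibition: plate controls were DMSO vehicle for no effect and no enzyme for full effect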)). Conditions: purified firefly luciferase, luminescence, 5 min; series mostly up to 54.1 µM; activity change, negative = inhibition: at the top concentration.
Summary of the method: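 FLuc 10 nM; luciferin 10 uM; ATP 10 uM; Tris-acetate pH 7.6, Mg-acetate 10 mM; 15 min RT preincubation; 5 min reaction; luminescence.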

Compound	activity change, negative = inhibition	outcome
CC(C)[C@H](NC(=O)c1nn(Cc2ccc(F)cc2)c2ccccc12)C(N)=O	-10.4%	–
COC1CCCC(C)OC(=O)Cc2cc(O)cc(O)c2C(=O)C1 (configuration not stated)	0.373%	–
CN1CCCCC1Cn1cc(C(=O)c2cc([N+](=O)[O-])ccc2I)c2ccccc21 (configuration not stated)	–	inactive
C=C1C(=O)CC2OC2(C)CC2OC(=O)C(=C)C2C(O)C1OC(=O)/C(C)=C\C (configuration not stated)	-16.9%	–
CC12CCC3C(C1)c1c(cc(O)c(C(=O)c4ccccc4)c1OC3(C)C)O2 (configuration not stated)	3.47%	–
CN1C(=O)[C@@H](Cc2c[nH]c3ccccc23)N=C(c2ccccc2F)c2ccccc21	–	inactive
C#C[C@]1(O)CC[C@H]2[C@@H]3CC[C@H]4Cc5nc6nc7ccccc7n6cc5C[C@]4(C)[C@H]3CC[C@@]21C	0.536%	–
CC(C)[C@H]1OC(=O)[C@H](Cc2ccccc2)N(C)C(=O)[C@@H](C(C)C)OC(=O)[C@H](Cc2ccccc2)N(C)C(=O)[C@@H](C(C)C)OC(=O)[C@H](Cc2ccccc2)N(C)C1=O	-11.4% [at 25.7 µM]	–
CCC1C2CC3C4N(C)c5ccccc5C45CC(C2C5O)N3C1O (configuration not stated)	3.99%	–
COc1cc(O)c2c(c1)CCC[C@@H](O)[C@H](O)C(=O)/C=C\C[C@H](C)OC2=O	-8.51%	–
CCCCCCC1C(=O)O[C@H](C)[C@H](NC(=O)c2cccc(NC=O)c2O)C(=O)O[C@@H](C)[C@@H]1OC(=O)CC(C)C (some centres not stated)	4.87%	–
C[C@@H]1O[C@@H](OC2CCC3(C=O)C(CCC4C3CCC3(C)C(C5=CC(=O)OC5)C(O)CC43O)C2)[C@H](O)[C@H](O)[C@H]1O[C@@H]1O[C@H](CO)[C@@H](O)[C@H](O)[C@H]1O (some centres not stated)	–	inactive [at 25.7 µM]
C=C(C)C(=O)O[C@H]1[C@@H]2[C@H](C)C(=O)O[C@@H]2C[C@@H](C)[C@@H]2C=CC(=O)[C@]21C	4.03%	–
CCN1C[C@]2(COC)CC[C@H](O)[C@@]34C5C[C@@H]6[C@@H](OC)C[C@@](OC(C)=O)(C5[C@@H]6OC(C)=O)[C@H]([C@H](OC)C23)[C@@H]14 (some centres not stated)	-1.54% [at 25.7 µM]	–
CN1C(=O)N(c2ccc(C#N)c(C(F)(F)F)c2)C(=O)[C@@]1(CO)c1ccccc1	2.14%	–
CC(=O)O[C@H]1C[C@]2(O)[C@@H]3CC[C@@H]4C[C@@H](O)CC[C@]4(C)[C@H]3CC[C@]2(C)[C@H]1c1ccc(=O)oc1	-3.22%	–
CCCCCn1cc(C(=O)Oc2cccc3cccnc23)c2ccccc21	-0.537%	–
CN=C(NS(=O)(=O)c1ccc(Cl)cc1)N1C[C@H](c2ccccc2)C(c2ccc(Cl)cc2)=N1	2.07%	–
COC1CC(O[C@H]2CC[C@@]3(C)C(CCC4C3CC[C@]3(C)C(C5=CC(=O)OC5)CCC43O)C2)OC(C)C1OC1OC(COC2OC(CO)C(O)C(O)C2O)C(O)C(O)C1O (some centres not stated)	-3.95% [at 11.6 µM]	–

Compound	activity change, negative = inhibition	outcome
C=C(C)[C@@]12O[C@@H]1[C@@]1(C)C(=CC2=O)CC[C@@H](OC(C)=O)[C@@H]1C	4.91%	–
CN1Cc2c(ccc3c2OCO3)[C@@H]2[C@H]1c1cc3c(cc1C[C@@H]2O)OCO3	3.11%	–
CN(Cc1cccc(-c2ccncc2)c1)C(=O)Oc1ccc(-c2ccc(C(N)=O)cc2)cc1	-11.6%	–
CC1=CC2OC3CC(O)[C@](C)([C@@]2(C)C(O)C1=O)[C@]31CO1 (some centres not stated)	0.603%	–
CC[C@H](O)[C@@H](C)[C@H]1O[C@@H]1C[C@H](C)/C=C/C=C(\C)[C@H]1OC(=O)C[C@H](O)CC[C@@](C)(O)[C@@H](OC(C)=O)/C=C/[C@@H]1C	-6.15%	–
CN(C(=O)C(c1ccccc1)c1ccccc1)[C@H](CN1CC[C@H](O)C1)c1ccccc1	–	inactive
COC(=O)C12C(=O)C(C)(O)C(=O)C1(C)C(C)=CC1C34CCC(OC3=O)C(C)(C)C4CCC12C (configuration not stated)	-15.7% [at 25.7 µM]	–
CCOc1ccc(Oc2ccc(OCc3cc(F)ccc3F)cc2)c(N)c1	2.16%	–
Cc1ccc2c(c1)[C@H]1CN(C)CC[C@H]1N2C(=O)CSc1nnnn1-c1ccc(Cl)cc1	–	inactive
C=C1C2(C)CC3C(C)(O)C4=CC(=O)OC(C)(C)C4=CCC3(C)C13C(=O)OC(C)C3(O)C2=O (configuration not stated)	-8.5% [at 25.7 µM]	–
Fc1cc(F)c2c(c1)C1C=CCC1C(c1cccnc1)N2 (configuration not stated)	–	inactive
CCCN(CCC)[C@@H]1CCc2ccc3[nH]c(C#N)cc3c2C1	0.812%	–
C[C@]12CC[C@H](O)C[C@@H]1CC[C@@H]1[C@@H]2CC[C@]2(C)[C@@H](C3=CC(=O)OC3)CC[C@]12O	0.269%	–
CC1=CC(=O)[C@@H](O)[C@@]2(C)C1C[C@H]1OC(=O)[C@H](O)[C@@]3(O)[C@@H](C)[C@@H](O)[C@H](O)C2[C@@]13C (some centres not stated)	–	inactive
c1ccc([C@@H]2C[C@H]2NC2CCNCC2)cc1	-38.4%	–
CC(=O)OC[C@]12[C@H](OC(C)=O)C(=O)[C@@H]3[C@@H](O)[C@@]14O[C@@]3(C)COC(=O)c1cccnc1[C@@H](C)[C@H](C)C(=O)O[C@@H]([C@H](OC(C)=O)[C@@H]2OC(C)=O)[C@]4(C)O	2.86% [at 25.7 µM]	–
Cc1c(N[C@@H](c2nnc(-c3ccc(C#N)cc3)o2)[C@H](C)O)ccc(C#N)c1Cl	0.758%	–
COc1ccc2c(c1)c(CCN(C)C)cn2S(=O)(=O)c1ccccc1	–	inactive
